Assay results as given in PubChem BioAssay AID2284348 (EPA ToxCast).
Inconclusive results are not listed. Active and inactive are the calls of the source. The calls were made as follows: active = hit-call score of the fitted dose curve at least 0.9, where 1 is the maximum; inconclusive = response in the unintended direction; inactive = score below 0.9.

tested on: Japanese medaka Peroxisome Proliferator-activated Receptor alpha (PPARa), gene 100304458; assay: ATG_jmPPARa_EcoTox2: Attagene TRANS-FACTORIAL EcoTox-2 HepG2 Assay for Japanese medaka Peroxisome Proliferator-activated Receptor alpha (PPARa)
Experimental: ATG_EcoTox2 is a cell-based, multiplexed assay created by modifying the existing Attagene TRANS-FACTORIAL system to include a panel of nuclear receptors from some or all the following species: human (Homo sapiens), african clawed frog (Xenopus laevis), rainbow trout (Oncorhynchus mykiss), japanese medaka (Oryzias latipes), and zebrafish (Danio rerio). The ECOTOX2-FACTORIAL format uses HepG2, a human liver cell line, with measurements taken at 24 hours after chemical dosing in a 24-well plate. ATG_jmPPARa_EcoTox2 is one of 29 assay components calculated in the ATG_EcoTox2 assay. It is designed to make measurements of mRNA induction, a form of inducible reporter, as detected with fluorescence intensity signals by Reverse transcription polymerase chain reaction (RT-PCR) and Capillary electrophoresis technology.The assay endpoint ATG_jmPPARa_EcoTox2 was analyzed in the positive analysis fitting direction relative to DMSO as the negative control and baseline of activity. Using a type of inducible reporter, measures of mRNA for gain-of-signal activity can be used to understand the reporter gene at the transcription factor-level as they relate to the gene PPARa. Furthermore, this assay endpoint can be referred to as a […], because this assay has produced multiple assay endpoints where this one serves a reporter gene function. To generalize the intended target to other relatable targets, this assay endpoint is annotated to the nuclear receptor intended target family, where the subfamily is non-steroidal.
Human liver HepG2 cells are transiently transfected with multiple reporter transcription units (MRTUs) in 6-well plates using FuGene 6 reagent (Roche; 3 ml FuGene/1 mg DNA). The MRTU constructs are regulated by a cis-regulating element (promoter). Each RTU expresses a GAL4-UAS that regulates the transcription of a nearby target reporter gene sequence. A major difference between the CIS and TRANS system is that in CIS activities of endogenous TFs are measured, whereas the TRANS assay evaluates changes in activities of exogenous, chimeric NR-Gal4 proteins. […] At the end of 24 hour incubation, total RNA was isolated using TriZol reagent (Invitrogen). The isolated RNA is then reverse-transcribed using oligo(dT) primer and Mo-MLV reverse transcriptase (Invitrogen) with DNAse I (Ambion) treatment for 30 min. The one-tenth of the produced cDNA was amplified by PCR using Taq DNA polymerase (Invitrogen) and two reporter sequence-specific primers. The PCR products were fluorescently labeled by primer extension with 6-arboxyfluorescein (6-FAM) 5'-labeled reporter sequence-specific primer (2 min at 95 C, 20 s at 68 C and 10 min at 72 C) and these products were digested with 5U of HpaI (New England Biolabs) for 2h at 37 C. The fragments were purified using Qiaquick PCR columns (Qiagen), analyzed on an ABI 3130xL genetic analyzer (Applied Biosystems) with peak positions identified by using a set of X-rhodamine (ROX)-labeled MapMarker1000 molecular weight standards (BioVentures). The raw capillary electrophoresis data was processed using Attagraph software (Attagene).

| SMILES | outcome | AC50 |
| --- | --- | --- |
| CN(CCOc1ccc(CC2SC(=O)NC2=O)cc1)c1ccccn1 (stereo unspecified) | inactive | – |
| C[C@@H]1C[C@H]2[C@@H]3CCC4=CC(=O)C=C[C@]4(C)[C@@]3(F)[C@@H](O)C[C@]2(C)[C@@]1(O)C(=O)COP(=O)(O)O | inactive | – |
| CC(C)OC(=O)C(C)(C)Oc1ccc(C(=O)c2ccc(Cl)cc2)cc1 | inactive | – |
| CC(C)(Oc1ccc(Cl)cc1)C(=O)O | inactive | – |
| CC(C)(Oc1ccc(CCNC(=O)c2ccc(Cl)cc2)cc1)C(=O)O | – | 45.9 µM (active) |
| C=C(c1ccc(C(=O)O)cc1)c1cc2c(cc1C)C(C)(C)CCC2(C)C | inactive | – |
| Cc1ccc(C)c(OCCCC(C)(C)C(=O)O)c1 | inactive | – |
| Cc1nc(-c2ccc(C(F)(F)F)cc2)sc1C(=O)NCc1ccc(OC(C)(C)C(=O)O)cc1 | – | 0.0807 µM (active) |
| CC(C)(Oc1ccc(C2CC2(Cl)Cl)cc1)C(=O)O (stereo unspecified) | – | 58.5 µM (active) |
| C[C@]12C=CC(=O)C=C1CC[C@@H]1[C@@H]2C(=O)C[C@@]2(C)[C@H]1CC[C@]2(O)C(=O)CO | inactive | – |
| Cc1cccc(Nc2cc(Cl)nc(SCC(=O)O)n2)c1C | – | 63.8 µM (active) |
